Compounds with a hit are over-represented: about 2% of the library has one in this group of screens.
GalR3 antag: human GalR3 antagonism; inhibition, % at 3 µM; 360,000 compounds, 0.44% hits; HEK293 GalR3-CNG cAMP membrane potential fluorescence; galR3 body fused to GalR1 C-terminus; AID 651719;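 active = inhibition above the screen-wide average plus 3 SD, cut at about 13% in these data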;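 also: forskolin and galanin both at EC90 stimulate the cells; cAMP rise reported by CNG channel membrane potential dye signal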
Gli-Sufu block: antagonists of Gli-Sufu signaling | Sufu-KO-LIGHT fibroblasts, Gli luciferase reporter luminescence | inhibition, % at 5 µM | 340,000 compounds, 0.74% hits;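 active = inhibition above about 55%, limit read from the data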
Jurkat NFkB inh: inhibitors of the PMA/ionomycin-induced NF-kB reporter in Jurkat cells. 330,000 compounds, 0.53% hits. inhibition, % at 4 µM. PMA/ionomycin-induced NF-kB luciferase reporter, luminescence; in the data active = inhibition above about 50%
697 NFkB inh: inhibitors of the PMA/ionomycin-induced NF-kB reporter in 697 B cells | 697 B-cell NF-kB luciferase reporter, 16 h | inhibition, % at 4 µM | 330,000 compounds, 0.33% hits | AID 435022; in the data active = inhibition above about 35%
COUP-TFII inh: inhibitors of human COUP-TFII (NR2F2) | inhibition, % at 8.6 µM | P24468 | 370,000 compounds, 0.7% hits | HEK293T NGFI-A luciferase reporter, luminescence | AID 686940;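 active = inhibition above a per-plate cutoff, mean inhibition of test wells between control levels plus 3 SD, cut at about 38% in these data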;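 also: cells cotransfected with COUP-TFII expression vector driving the NGFI-A reporter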
Target sequence (P24468 whole entry, looked up): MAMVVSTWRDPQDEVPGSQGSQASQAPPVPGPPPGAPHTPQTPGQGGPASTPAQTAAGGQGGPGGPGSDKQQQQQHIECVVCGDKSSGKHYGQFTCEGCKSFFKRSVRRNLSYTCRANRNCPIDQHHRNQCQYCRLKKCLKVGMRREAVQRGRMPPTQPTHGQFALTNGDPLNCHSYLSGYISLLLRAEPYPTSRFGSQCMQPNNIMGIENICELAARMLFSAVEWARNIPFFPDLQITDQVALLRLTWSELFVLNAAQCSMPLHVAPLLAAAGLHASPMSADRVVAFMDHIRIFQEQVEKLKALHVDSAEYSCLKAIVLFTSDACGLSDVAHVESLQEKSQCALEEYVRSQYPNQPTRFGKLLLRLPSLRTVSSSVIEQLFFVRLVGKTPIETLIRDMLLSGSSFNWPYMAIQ
Gal4-VP16 ctr: VP16 inhibition counter-screen for COUP-TFII; 2,500 compounds, 25% hits; inhibition, % at 8.5 µM; shares compounds with COUP-TFII inh; HEK293 Gal4-VP16 luciferase reporter, luminescence; in the data active = inhibition above about 13%
NR2F2 inh conf: confirmation of human COUP-TFII (NR2F2) inhibitors | AID 687008 | shares compounds with COUP-TFII inh | 2,500 compounds, 45% hits | inhibition, % at 8.5 µM | HEK293 NGFI-A luciferase reporter, luminescence;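 active = mean inhibition over three repeats above a set limit taken from the earlier primary screen, cut at about 38% in these data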
Hits are given with their value; . = inactive; / = no result given.

SMILES | GalR3 antag | Gli-Sufu block | Jurkat NFkB inh | 697 NFkB inh | COUP-TFII inh | Gal4-VP16 ctr | NR2F2 inh conf
CCN1CCCCC(NC(=O)c2ccc(F)c(F)c2)C1=O (stereo not given) | / | / | / | / | . | / | /
COC(=O)[C@]12C[C@H](CC(=O)NCCC(C)C)C(=O)N(Cc3ccc(Cl)cc3Cl)C1=C[C@H](C(C)(C)C)O[C@@H]2C | / | / | / | / | . | / | /
C=CCN=C1NN=C(c2cc(C)n(CCOC)c2C)CS1 | . | 58 | . | . | 86 | 75 | 96
COC(=O)c1ccc(CSc2nnc(CS(=O)Cc3ccc(Br)cc3)n2-c2ccccc2)cc1 (stereo not given) | . | . | . | . | 39 | . | .
COC(=O)c1ccc(N2C(c3ccsc3)=Cc3cc4c(cc3C2CC(=O)c2ccco2)OCO4)cc1 (stereo not given) | . | / | / | / | 43.0 | . | .
Nc1nonc1C(=O)NCCNCc1cc(Br)ccc1OCc1ccc(F)cc1 | . | . | . | . | 50.4 | . | .
CC(Sc1nnc2c(n1)[nH]c1ccccc12)C(=O)N(C)C1CCCCC1 (stereo not given) | . | . | . | . | 44 | . | .
COC(=O)c1c(C)n(-c2ccc(OC)cc2)c2ccc(O)cc12 | . | . | . | . | 39 | . | .
O=C1C[C@@H](c2ccccc2)N=C2N(CC3CC3)C/C(=C/c3ccccc3)N12 | / | / | / | / | . | / | /
CCOC(=O)Cc1csc(NC(=O)/C=C/c2cccc(Br)c2)n1 | . | . | . | . | 58 | . | .
COc1cc(OC)cc(C(=O)Nc2cccc3cccnc23)c1 | . | . | . | . | . | / | /
Cc1cccc(Nc2nc(-c3sc(C)nc3C)cs2)c1 | . | . | . | . | . | / | /
N/C(=N\C(=O)OCc1ccccc1)N(CC#CC1=CCCCC1)CC1CC1 | / | / | / | / | . | / | /
CC1CCN(c2nc3ccc(C(=O)NCCCN4CCCCC4)cc3s2)CC1 | . | . | . | . | . | / | /
O=C(Nc1ccncc1)c1cccc(S(=O)(=O)N2CCN(c3ccc(F)cc3)CC2)c1 | . | . | . | . | 47.3 | . | .
OC[C@@H]1CN(Cc2ccc(-c3ccccc3)cc2)C[C@H](n2cnc3c(Nc4ccccc4)ncnc32)O1 | . | / | / | / | 59.2 | . | .
CC(C)(C)NC(=O)CSc1nc2ccc(NC(=O)CSc3nnnn3Cc3ccccc3)cc2s1 | . | . | . | . | 67 | . | 51
COCC(C)n1c(C)cc(C(=O)COC(=O)c2cccn2C)c1C (stereo not given) | . | . | . | . | 57 | . | 50
COc1ccc(C(=O)CSc2nnc(-c3ccccn3)n2-c2ccccc2)cc1 | / | / | / | / | . | / | /
CCOc1cc(/C=C2\CN(CC)C/C(=C\c3ccc(O)c(OCC)c3)C2=O)ccc1O | . | . | . | . | 79.1 | 48.3 | 72.0
O=c1c(Cl)c(N2CCCCC2)cnn1-c1nc2ccccc2[nH]1 | . | . | . | . | 56 | . | .
